Mcl1-Bid inh = Mcl-1/Bid interaction inhibition. Q07820. TR-FRET Mcl-1/Bid-Dy647 peptide binding, 1536-well. inhibition, % at 21.7 µM. 220,000 tested, 0.97% active. AID 1021;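 active = compounds that cut the binding signal by more than half at the single screening dose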;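 note: His-tagged Mcl-1 with europium anti-His antibody binding Bid BH3 peptide; 0% = Mcl-1 plus peptide wells and 100% = peptide-only wells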
eIF4E 4G PPI = eIF4E/eIF4G interaction inhibition in translation initiation; P63073+Q04637; TR-FRET eIF4E-eIF4GI(517-606) binding, 2 h; inhibition, % at 21.7 µM; 220,000 tested, 0.37% active; AID 782;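 note: 0% = full FRET control wells and 100% = background wells lacking eIF4GI fragment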
Mcl1 Noxa PPI = Mcl-1/Noxa interaction inhibition; inhibition, % at 21.7 µM; Q07820; TR-FRET Mcl-1/Noxa peptide binding, 2 h; 220,000 tested, 1.5% active;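 active = compounds that cut the protein-peptide binding signal by more than 50% relative to plate controls in a single-dose test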;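 note: His-tagged Mcl-1 with rhodamine Noxa BH3 peptide and terbium anti-His antibody; 0% = Mcl-1 plus Noxa peptide wells and 100% = peptide-only wells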
Bim-Mcl-1 = disrupts Bim peptide binding to human Mcl-1 | inhibition, % at 10 µM | Bead-based flow cytometry, Bim peptide-Mcl-1 binding | 190,000 tested, 0.1% active; in the data active = inhibition above about 40%;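 note: 0% = no compound tracer wells and 100% = peptide blocker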
14-3-3 Bad inh = disrupts binding of bovine 14-3-3 zeta to phospho-Bad peptide; TR-FRET 14-3-3zeta/Dy647-pBad peptide displacement, 1 h; inhibition, % at 21.7 µM; 220,000 tested, 0.71% active; AID 781;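 active = inhibition above about 70%, limit read from the data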;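 note: 0% = full 14-3-3 plus peptide FRET controls and 100% = background without 14-3-3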
Target sequence (P63103 whole entry, looked up): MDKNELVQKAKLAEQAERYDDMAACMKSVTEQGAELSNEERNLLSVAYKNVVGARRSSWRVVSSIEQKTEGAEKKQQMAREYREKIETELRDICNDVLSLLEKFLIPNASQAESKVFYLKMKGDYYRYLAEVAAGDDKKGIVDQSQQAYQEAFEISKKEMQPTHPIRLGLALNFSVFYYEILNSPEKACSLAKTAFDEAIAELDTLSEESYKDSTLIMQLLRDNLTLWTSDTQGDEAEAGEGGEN
NCF1 inh = inhibitors of human p47phox binding; inhibition, % at 24.7 µM; p47phox/p22phox peptide binding, fluorescence polarization, 2 h; 220,000 tested, 0.53% active;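 note: 0% = p47phox with labelled peptide and 100% = labelled peptide alone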
Target sequence (P14598 whole entry, looked up): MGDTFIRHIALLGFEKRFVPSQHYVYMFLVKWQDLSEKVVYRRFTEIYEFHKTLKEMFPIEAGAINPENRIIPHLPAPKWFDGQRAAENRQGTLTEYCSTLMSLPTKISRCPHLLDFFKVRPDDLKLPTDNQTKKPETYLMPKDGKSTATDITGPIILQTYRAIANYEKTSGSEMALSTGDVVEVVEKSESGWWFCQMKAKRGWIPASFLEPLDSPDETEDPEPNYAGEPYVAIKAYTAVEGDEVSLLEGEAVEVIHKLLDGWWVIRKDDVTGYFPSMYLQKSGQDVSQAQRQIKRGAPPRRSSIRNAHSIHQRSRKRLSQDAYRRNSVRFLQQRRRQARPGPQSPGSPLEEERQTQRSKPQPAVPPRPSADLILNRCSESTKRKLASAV
* marks the source's active call; other numbers are inactive results; nt = no result shown. A selection: hits, their analogues and other compounds. The true share with any hit is near 3.3%.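 Rule for the calls, unless noted: active = inhibition above about 30% (limit read from the data); inactive = the rest.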

SMILES	Mcl1-Bid inh	eIF4E 4G PPI	Mcl1 Noxa PPI	Bim-Mcl-1	14-3-3 Bad inh	NCF1 inh
COCCN1Cc2cccc(C(=O)Nc3cccc(C)c3C)c2C1=O	91.4*	0.7	90.4*	-3.0	-1.3	-14.2
O=C(CCCOc1ccc(Cl)cc1Cl)Nc1cccnc1	28.1	2.7	11.1	-2.0	78.4*	-6.1
CCOC(=O)C1=C(C)OC(N)=C(C#N)C1c1cc2c(cc1[N+](=O)[O-])OCO2 (centres undefined)	-22.8	5.0	39.6	0.0	-1.7	26.5
Cc1cc(=O)[nH]c2c(N=Nc3ccc(O)cc3)c(N)nn12	-36.7	1.1	56.9*	21.0	-11.2	-61.0
CSc1ccccc1NC(=O)c1cc(-c2cccnc2)nc2ccc(Br)cc12	63.6*	14.1	49.0	0.0	88.6*	30.8*
COC(=O)CCC(=O)OC1(C)C(=O)C=C2C=C3CCCN3C=C2C1=O (centres undefined)	-47.6	10.6	53.6*	nt	-2.1	8.0
CCCCSc1cnn(-c2ccccc2)c(=O)c1SCCCC	-10.0	-5.6	-15.8	-1.0	-13.5	65.2*
CCCCNC(=O)c1cc2n(n1)C(C(F)(F)F)CC(c1ccccc1)N2 (centres undefined)	2.0	-0.9	13.3	-2.0	-9.7	57.4*
CCOC(=O)c1cnn(-c2ccc([N+](=O)[O-])cc2)c1N	-11.8	0.9	14.4	nt	-0.6	14.2
COc1ccccc1Nc1nc(-c2sc(NC(=O)c3ccc([N+](=O)[O-])cc3)nc2C)cs1	25.2	-12.2	86.1*	3.0	49.7	-6.3
O=C1CCC(=O)N1c1ccc(-c2nc3ccccc3s2)cc1	7.6	0.7	1.2	-4.0	2.0	0.2
Cc1cc2c(C)cc(=O)[nH]c2cc1NC(=O)CCl	4.7	7.3	24.6	nt	4.6	-13.4
C=CCN=C1CCCc2c1[nH]c1ccc(C)cc21	4.4	3.3	22.6	-2.0	-5.7	-3.8
C#CCn1c(=NC(=O)c2ccc(S(=O)(=O)N3CCc4ccccc4C3)cc2)sc2cc(S(N)(=O)=O)ccc21	22.2	16.9	-51.4	-3.0	59.1	0.5
CCN(CC)CCSc1nnc2c3cc(C)ccc3n(Cc3ccccc3)c2n1	-27.2	-0.7	17.0	nt	-2.8	-12.9
Cc1ccc(S(=O)(=O)N2c3ccccc3-c3c(ssc3=S)C2(C)C)cc1	-53.9	-1.0	12.7	1.0	-15.4	0.1
Cc1ccccc1Nc1cc(C)c2c(O)cccc2n1	-1.5	0.4	50.5	-2.0	-1.8	-23.9
COc1cc(/C=N/NC(=O)C(Cc2c[nH]c3ccccc23)NC(=O)OCc2ccccc2)cc([N+](=O)[O-])c1O (centres undefined)	-63.6	3.4	81.3*	-2.0	-8.8	-25.3
Cc1oc(-c2ccccc2)[n+]([O-])c1C	nt	nt	nt	-1.0	nt	nt
Cc1ccc(S(=O)(=O)N2CCOCC2)cc1C(=O)NC(=S)N1CC(C)OC(C)C1 (centres undefined)	-39.5	-5.7	12.7	nt	-9.2	-1.5
O=C(O)c1ccc(Cl)c(S(=O)(=O)Nc2ccc3[nH]c(=O)[nH]c3c2)c1	-2.7	11.8	55.9*	nt	6.5	-10.7
O=C(c1ccco1)N1CCN(CC(=O)N2c3ccccc3CCc3ccccc32)CC1	56.5*	4.7	14.8	-2.0	31.0	9.6
O=C(O)c1ccc(N=Nc2c(O)[nH]c3cc(Cl)ccc23)cc1	-57.6	4.3	61.9*	nt	1.2	-31.7
COc1ccc2cc3cc(C(=O)Nc4cc(OC)c(OC)c(OC)c4)oc3nc2c1	-30.5	nt	9.5	-3.0	nt	-4.5
O=C(/C=C/c1ccc2c(c1)OCO2)Nc1ccc(Cl)cn1	63.2*	-6.6	17.4	-2.0	26.9	9.8
SMILES	Mcl1-Bid inh	eIF4E 4G PPI	Mcl1 Noxa PPI	Bim-Mcl-1	14-3-3 Bad inh	NCF1 inh
Fc1cccc(Cl)c1CNc1ccc(N2CCCC2)cc1	-39.7	34.7*	72.3*	16.0	27.4	3.1
Cc1n[nH]c(C)c1CCC(=O)N/N=C/C=C/c1ccccc1	-10.6	6.2	13.3	-4.0	-5.7	-10.4
CCCC(C)NC(=O)COc1ccc(S(=O)(=O)c2ccc(OCC(=O)NC(C)CCC)cc2)cc1 (centres undefined)	-15.4	-3.3	9.3	-4.0	-19.2	-5.8
Cc1ccc2c(c1)[nH]c1c(=O)n(Cc3ccco3)cnc12	-31.5	-0.9	3.8	nt	-2.8	-11.1
Clc1ccc(CNCc2cccs2)c(Cl)c1	-3.8	4.9	2.6	-4.0	-15.8	3.1
O=C(CNS(=O)(=O)c1c(Cl)cccc1Cl)OCc1csc(-c2ccccc2)n1	-15.7	6.3	25.2	-6.0	-20.6	-17.7
O=C(c1cccc(F)c1)N1CCC(N2CCOCC2)CC1	34.8	4.0	29.6	1.0	74.2*	-7.0
CC(=O)c1c(C(=O)O)c2ccccc2[nH]c1=O	-7.4	92.2*	3.1	nt	4.7	-14.1
COc1cc(-c2nnc(SCc3cc(=O)oc4cc(O)c(O)cc34)o2)cc(OC)c1OC	-72.0	14.3	77.1*	5.0	-8.1	-20.1
COC(=O)CSc1nc(C)c(C)c(C)c1C(N)=O	70.0*	1.6	24.6	0.0	-3.0	-5.3
COc1ccc(-c2csc(Nc3ccccc3)n2)cc1	-15.5	-3.8	82.7*	-1.0	-7.6	-15.6
COc1cccc(/C=N/n2c(-c3cc(C)[nH]n3)n[nH]c2=S)c1O	-85.9	1.5	-15.1	nt	-7.9	-8.5
CCOc1ccccc1Nc1nc(-c2sc(NC(=O)c3cccc(Cl)c3)nc2C)cs1	-49.2	-15.8	23.6	-6.0	70.7*	-8.9
COc1ccc(/C=C/C(=O)c2ccc(OC)cc2OC)cc1	-4.4	-1.8	-11.8	-5.0	-0.4	0.6
CCN1CCCc2cc(CN(CCN3CCOCC3)C(=S)Nc3cccc(C)c3)ccc21	-97.9	1.8	64.0*	-2.0	11.7	-16.1
COc1ccc2cc(C(=O)NCc3ccco3)c(=Nc3ccc(C(=O)O)cc3)oc2c1	-17.9	-0.3	1.2	0.0	12.4	-7.0
O=C(Nc1nc2ccccc2s1)c1ccccc1	-18.1	-2.5	14.3	0.0	-12.2	-6.6
O=C(CSc1n[nH]c(-c2ccccc2)n1)NCc1cccc(C(=O)O)c1	-3.7	-5.0	4.5	-2.0	-2.2	5.4
CC(=O)N1CCN(c2ccc(NCc3ccc(C)cc3)cc2)CC1	-10.9	-0.8	52.9*	0.0	-5.1	2.9
COc1cc(N=c2ssnc2Cl)cc(OC)c1	-6.4	63.1*	nt	-14.0	48.4	10.7
Cc1nn(-c2cc(N3CCCCC3)ccc2N)c(=O)c2ccccc12	-41.5	1.2	20.3	-3.0	-5.7	1.4
COC(=O)COc1ccc(S(=O)(=O)Nc2ccc3c(c2)OCO3)cc1Cl	-33.9	2.9	17.1	0.0	11.9	-8.2
CC(=O)C1=C(O)C(=O)N(CCCn2ccnc2)C1c1ccc(C)cc1 (centres undefined)	6.1	-5.2	17.0	0.0	12.7	-1.3
Cc1[nH]c2ccccc2c1/C=N/Nc1ccc([N+](=O)[O-])cc1S(=O)(=O)Nc1ccc(Cl)cc1	-13.1	-10.2	51.1*	-2.0	1.8	-34.2
